ST2 IL33 inh – blocks human ST2 binding to IL-33; AlphaLISA ST2-Fc/biotin-IL-33 interaction, 1 h; Q01638; inhibition, % for hits at 17 µM; AID 1259354; actives 2.3% (n = 78,000); in the data active means inhibition above about 30%
Target sequence (Q01638 whole entry, looked up): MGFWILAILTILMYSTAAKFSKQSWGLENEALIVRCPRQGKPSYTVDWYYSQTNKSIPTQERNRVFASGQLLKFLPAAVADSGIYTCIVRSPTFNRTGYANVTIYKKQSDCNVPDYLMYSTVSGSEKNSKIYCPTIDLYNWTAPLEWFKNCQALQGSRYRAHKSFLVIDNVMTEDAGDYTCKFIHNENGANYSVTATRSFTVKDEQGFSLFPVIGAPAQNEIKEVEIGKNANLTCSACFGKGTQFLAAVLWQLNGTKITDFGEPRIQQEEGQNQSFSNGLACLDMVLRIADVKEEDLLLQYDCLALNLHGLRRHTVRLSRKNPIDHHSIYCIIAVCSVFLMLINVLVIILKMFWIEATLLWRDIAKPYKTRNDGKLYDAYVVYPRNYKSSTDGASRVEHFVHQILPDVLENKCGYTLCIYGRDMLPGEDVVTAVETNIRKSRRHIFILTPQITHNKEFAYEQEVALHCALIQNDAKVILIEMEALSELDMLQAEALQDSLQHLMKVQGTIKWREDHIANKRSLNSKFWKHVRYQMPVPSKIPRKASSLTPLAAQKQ
Numbers stand for hits; i = inactive; ! = a repeat was not active. This is one part of a sample in which hits are shown more often than they occur.

SMILES | ST2 IL33 inh
CCc1cc2c(=O)c(-c3ccc4c(c3)OCO4)c(C)oc2cc1OCC(=O)O | i
CC12CCOC1N(Cc1ccccc1)c1ccccc12 (configuration not stated) | i
c1ccc(CN2CCN(C3CCCCCC3)CC2)cc1 | i
O=C(CSc1nnc(-c2ccco2)o1)N1CCc2ccccc21 | i
CCOC(=O)C1(CCOc2ccccc2)CCN(S(=O)(=O)c2ccc(C)s2)CC1 | i
Nc1ccc(-c2c3ccccc3nc3cc(N)ccc23)cc1 | 61.0%
O=C(c1nc2ccccc2[nH]c1=O)N1CCC(N2CCCC2=O)CC1 | i
O=C(Nc1ccccc1O)c1ccc([N+](=O)[O-])cc1 | i
CC(C)c1ccc(NC(=O)c2ccc3c(c2)NC(=O)C2CCCCN32)cc1 (configuration not stated) | 99.0%
COc1ccccc1CNC(=O)c1ccc(C)c(Cl)c1 | i
CCN(C)c1ccc(/C=C2/C(=O)N(c3ccc(Cl)c(Cl)c3)N=C2C)cc1 | 30.0%
Cn1c(=O)cc(SCC(=O)NCCCN2CCCC2)c2ccccc21 | i
O=C(CC[C@@H]1CNC(=O)[C@@H]2C[C@H](NC(=O)Nc3ccc(F)cc3F)CN12)NCc1ccc(F)cc1 | 71%
O=C(Cn1cnc2c(cnn2-c2ccc(Cl)cc2)c1=O)Nc1ccc2c(c1)OCCO2 | i
CC(C)c1ccc(N(CC(=O)Nc2ccc(C(N)=O)cc2)S(C)(=O)=O)cc1 | i
O=C(c1cscn1)N1CCC2(CCCN(CCCc3ccccc3)C2)C1 (configuration not stated) | i
COc1ccccc1/C=C/C1=NC(=C\c2ccc(Cl)c(Cl)c2)/C(=O)O1 | i
O=C1CN(C(=O)c2nn(Cc3ccccc3)c3c2CN(C(=O)CCc2cccs2)CC3)CCN1 | i
Cc1ccc(CSC2=NCCN2C(=O)c2ccc(S(=O)(=O)N3CCCC3)cc2)cc1 | i
COc1ccc(C2=C/C(=C/c3ccc4c(c3)OCO4)C(=O)O2)c(OC)c1 | i
Cc1c(Cl)ccc2c1=NC(=O)C=2c1sc(Nc2ccc(Br)cc2)nc1O | i
CCC(C)c1ccccc1OCCCCN1CCCC1 (configuration not stated) | i
O=C(c1cc([N+](=O)[O-])ccc1Cl)n1nnc2ccccc21 | i
COc1ccc(Cc2nc3cc(C)c(C)cc3n(C)c2=O)cc1Br | i
COc1ccc(C(=O)Nc2ccc(Cl)c(-c3nc4ncccc4o3)c2)cc1OC | i
SMILES | ST2 IL33 inh
Cc1ccc(N=Cc2nc(-c3ccc(Br)cc3)oc2O)cc1Cl | i
COc1cc(/C=C2\SC(c3ccccc3)=NC2=O)cc(Br)c1O | 40%
CCn1c2ccccc2c2nnc(SCC(=O)N3CCCc4ccccc43)nc21 | i
O=C(c1cccc(C(F)(F)F)c1)C1CCCN(Cc2c[nH]c(=O)[nH]c2=O)C1 (configuration not stated) | i
COc1ccc(CNC(=O)c2ccc3c(c2)NC(=O)C2CCCCN32)cc1 (configuration not stated) | i
O=C(Nc1nc(-c2ccccn2)cs1)c1ccc(C(=O)c2ccccc2)cc1 | i
O=C1c2ccccc2C(=O)C1c1ccc(-c2ccccc2)cc1 | i
O=c1c2ccccc2ncn1CCOc1ccc(Cl)cc1Br | i
CCNC(=O)O[C@@H]1CO[C@H]2[C@@H]1OC[C@@H]2NC(=S)Nc1cccc(C(=O)OC)c1 | 34.0%
CNCC(=O)NCc1cnn(Cc2ccccc2)c1 | i
Cc1cc(C(F)(F)F)c(C#N)c(SCC(=O)c2ccc([N+](=O)[O-])cc2)n1 | 60%
COc1cc(/C=C/C(=O)OC2C(CO)OC(OCCc3ccc(O)c(O)c3)C(OC3OCC(O)C(O)C3O)C2OC2OC(C)C(O)C(O)C2O)ccc1O (configuration not stated) | i
Cc1ccc(NCC(O)Cn2c(C)c(C)c3ccccc32)cc1 (configuration not stated) | 36%!
COc1ccc(S(=O)(=O)N2C[C@@H]3C[C@H](C2)c2ccc(-c4ccc(OC(F)(F)F)cc4)c(=O)n2C3)cc1 | i
C=CCSc1nnc2n(C)c(=O)c3c(n12)-c1ccccc1CC31CCCCC1 | 38%
O=C(COc1ccc2ccccc2c1)N1CCN=C1SCc1ccccc1F | i
O=C(O)CCS(=O)(=O)Cc1ccc(Cl)cc1 | i
Cc1ccc(C)c(N2CCN(C(=O)c3ccc4nc5ccc(Cl)cc5c(=O)n4c3)CC2)c1 | i
N#C/C(=C\c1cccc(F)c1)c1nc(-c2cc3ccccc3oc2=O)cs1 | i
C=CCOc1ccc(C=Nc2ccc(C)c(Cl)c2)c(O)c1 | 92%
COc1cc(/C=C2\C(=O)N(c3ccc(C(=O)O)cc3)N=C2C)cc(Cl)c1O | i
CN1CCN(C2=NC(=O)/C(=C/c3cccs3)S2)CC1 | i
CCC(C)n1c(=N)c(C#N)cc2c(=O)n3ccccc3nc21 (configuration not stated) | 39%
O=C(c1ccc2nc3sc4c(c3c(=O)n2c1)CCCC4)N1CCN(c2ccccc2)CC1 | 31%
O=c1ccc2ccc(OCc3ccccc3F)cc2o1 | i
SMILES | ST2 IL33 inh
O=c1c2ccccc2nc(/C=C/c2ccccc2)n1Cc1ccccc1 | i
O=C(O)C1C2C=CC(O2)C1C(=O)Nc1ccc2c(c1)OCO2 (configuration not stated) | 31%
Cc1nc2ccccc2c(C(=O)O)c1C(=O)O | i
CC1CCN(C(=O)CSc2nnc(-c3ccc(Cl)s3)o2)CC1 | i
Nc1ccc(-c2cc(-c3ccccc3)nc(-c3ccc(N)cc3)n2)cc1 | i
CCOc1ccc(/C=C2\N=C(c3cccc(C)c3)OC2=O)cc1 | i
O=C(NC1CCCC1)c1ccc(Cl)cc1Cl | i
CCN(CCc1ccccc1)CCN(C)C | i
Cc1cnccc1N1CCCN(C(=O)c2cccc(-n3cccn3)c2)CC1 | i
O=C(CN1C(=O)/C(=C/c2ccccc2F)Sc2ccccc21)N1CCCC1 | 33.0%
CCOc1ccc(C(=O)Nc2c(C)cccc2CC)cc1[N+](=O)[O-] | i
CC(=O)c1ccc(NC(=O)N[C@H]2CO[C@H]3[C@@H]2OC[C@H]3OC(=O)Nc2cccc(C(C)=O)c2)cc1 | 85%
CC(=O)Nc1cccc(C(=O)O)c1 | i
c1cc(CN2CCCCCC2)cs1 | i
CCOC(=O)Cn1c(=O)n(-c2ccc(F)cc2)c2nc(-c3cc(F)ccc3F)nc(C(N)=O)c21 | i
Nc1ccc(Oc2ccc(-c3nc(N)nc(N)n3)cc2)cc1 | i
CCc1nc(C)ccc1OCC(=O)N1CCCC2(CN(C)C(=O)O2)C1 (configuration not stated) | i
COc1ccc(C)cc1NC(=O)CNC(=O)c1cn(-c2ccccc2OC)c(=O)c2ccccc12 | i
Cc1nn(-c2ccccc2)c(C)c1C=Nc1c(C)n(C)n(-c2ccccc2)c1=O | i
COCCn1c(C)cc(C(=O)CSc2nnc3sc4ccccc4n23)c1C | i
CC(C)OCCCNC(=O)Cc1c(C(=O)O)[nH]c2ccccc12 | i
C[C@@H]1CN(c2ccc(C(=O)NCCCc3ccccn3)cn2)C[C@H](C)O1 | i
COc1ccc(C2C(C(=O)Nc3ccc(F)c(Cl)c3)CC(=O)N2c2ccc(OC)cc2)cc1 (configuration not stated) | i
COc1cccc(Cn2c(CNC(=O)C3CCC3)nc3cccnc32)c1 | i
COc1ccc(NC(=O)CN2C(=O)c3ccc([N+](=O)[O-])cc3C2=O)c(OC)c1 | i
SMILES | ST2 IL33 inh
COc1ccc(/C=C(\C#N)c2nc3ccc(C)cc3[nH]2)cc1O | 46%
Cc1cc(C)nc(NC(=O)c2ccccc2F)c1 | 30%
O=C1C[C@H]2CC[C@@H](CN1)N2C(=O)Cc1ccc(NC(=O)C2CC2)cc1 | 43.0%
Cc1cc(NC(=O)c2noc3c2CC(C)CC3)no1 (configuration not stated) | i
CCCCn1cnc2sc3c(c2c1=N)CCCCC3 | i
CCS(=O)(=O)Nc1cccc(C(=O)CC2(O)C(=O)Nc3ccc(Br)cc32)c1 (configuration not stated) | i
CSc1nc2c(c(=O)[nH]1)C(c1ccccc1)C1=C(CCCC1=O)N2 (configuration not stated) | i
COCCCNC(=O)C1c2cc(OC)c(OC)cc2C(=O)N(C)C1c1ccc(OC)c(OC)c1 (configuration not stated) | i
CCCN1C(=O)C(=O)c2cc(Br)ccc21 | i
